HTR5A ag ctr: counter-screen for OPRM1-OPRD1 agonists: human HTR5A agonism. P47898. HTR5A agonist assay, luminescence, cell-based. activation, % at 9.3 µM. hit rate 0.61% among 340,000. AID 504692; in the data active = activation mostly above about 9.5%, no sharp cut-off; inactive = mostly below about 7.6%;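 also: 0% = cells with vehicle only and 100% = reference agonist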
Target sequence (P47898 whole entry, looked up): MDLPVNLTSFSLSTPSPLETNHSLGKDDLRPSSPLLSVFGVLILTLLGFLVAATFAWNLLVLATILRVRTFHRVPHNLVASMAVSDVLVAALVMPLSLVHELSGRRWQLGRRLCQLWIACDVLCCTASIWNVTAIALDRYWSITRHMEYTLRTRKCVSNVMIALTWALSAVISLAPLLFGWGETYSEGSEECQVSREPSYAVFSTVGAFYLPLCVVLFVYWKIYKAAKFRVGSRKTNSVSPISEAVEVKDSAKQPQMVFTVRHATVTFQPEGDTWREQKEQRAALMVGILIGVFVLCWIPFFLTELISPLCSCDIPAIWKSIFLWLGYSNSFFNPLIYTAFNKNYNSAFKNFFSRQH
MsrA act: activators of bovine methionine sulfoxide reductase A; purified bovine MsrA, absorbance read-out; activation, % at 10.6 µM; hit rate 0.3% among 360,000; in the data active = activation above about 7.5%;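 also: 0% = vehicle and 100% = reference activator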
HTR5A inv ctr: inverse agonist of human HTR5A in OPRM1-OPRD1 counter-screen; P47898; HTR5A cell line, luminescence, inverse agonism; inhibition, % at 9.3 µM; hit rate 0.083% among 340,000; in the data active = inhibition mostly above about 23%, no sharp cut-off; inactive = mostly below about 18%;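 also: 0% = cells with DMSO and 100% = no-cell wells with DMSO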
MsrA inhibitor: inhibitors of bovine MsrA; purified bovine MsrA, absorbance read-out; inhibition, % at 15.5 µM; hit rate 0.75% among 360,000; AID 651718;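 also: 0% = vehicle wells with enzyme and 100% = reference inhibitor wells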
MOR-DOR ag: agonists of human mu-delta opioid receptor heterodimerization | activation, % at 9.3 µM | cells, OPRM1-OPRD1 heterodimerization, luminescence | P35372+P41143 | hit rate 0.3% among 340,000 | AID 504326; in the data active = activation above about 18%;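 also: 0% = vehicle-treated cells and 100% = reference agonist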
OPRM1-OPRD1 inv: mu-delta opioid heterodimer inverse agonism; P35372+P41143; cell-based MOR-DOR heterodimer luminescence; inhibition, % at 9.3 µM; hit rate 0.21% among 340,000; AID 504357; in the data active = inhibition above about 22%, passing the limit was not always enough;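 also: 0% = cells with DMSO and 100% = wells without cells with DMSO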
MsrA conf: bovine MsrA inhibition, confirmed. purified bovine MsrA, absorbance read-out. shares compounds with MsrA inhibitor. hit rate 41% among 2,300. inhibition, % at 15.5 µM;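 also: coupled to thioredoxin reductase with NADPH and selenocystamine and DMSO as substrate; 0% = vehicle only and 100% = full effect of reference inhibitor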
Active calls of the source: *. Compounds with a hit are over-represented: about 1.9% of the library has one in this group of screens. Rule as the data show it, unless noted: active = inhibition above about 4.5%; inactive = the rest.

How did COc1ccc(Cn2c(=O)[nH]c3cc(C(=O)Nc4ccc(N5CCN(C)CC5)cc4)ccc32)cc1 do in these assays?
HTR5A ag ctr: -3; MsrA act: -6; HTR5A inv ctr: -11; MsrA inhibitor: 1; MOR-DOR ag: -2; OPRM1-OPRD1 inv: 8

How did CN(/N=C/c1ccncc1)c1cnc2ccccc2n1 do in these assays?
HTR5A ag ctr: 6; MsrA act: -17; HTR5A inv ctr: -11; MsrA inhibitor: 4.7*; MOR-DOR ag: 1; OPRM1-OPRD1 inv: -6; MsrA conf: 4

How did CCCOc1ccc2[nH]c(C(=O)N/N=C/c3cc(OC)c(OC)c(OC)c3)cc2c1 do in these assays?
HTR5A ag ctr: -2; MsrA act: -4; HTR5A inv ctr: 9; MsrA inhibitor: 2; MOR-DOR ag: 1; OPRM1-OPRD1 inv: -5

Results for Cc1cc(C(=O)N/N=C/C=C/c2ccc(Br)cc2)n[nH]1 ?
HTR5A ag ctr: -2; MsrA act: -3; HTR5A inv ctr: -3; MsrA inhibitor: 6.0*; MOR-DOR ag: -3; OPRM1-OPRD1 inv: 18; MsrA conf: 3

Results for COc1ccc(CCNC(=O)C2CCN(S(=O)(=O)c3ccc(-n4cnnn4)cc3)CC2)cc1OC ?
HTR5A ag ctr: 8; MsrA act: -2; HTR5A inv ctr: -17; MsrA inhibitor: 56*; MOR-DOR ag: 1; OPRM1-OPRD1 inv: -5; MsrA conf: -1

How did Cc1[nH]nc(Nc2ccc(Br)cc2)c1[N+](=O)[O-] do in these assays?
HTR5A ag ctr: -2; MsrA act: -3; HTR5A inv ctr: 25; MsrA inhibitor: 5.4*; MOR-DOR ag: 2; OPRM1-OPRD1 inv: -10; MsrA conf: 3

What do the screens show for `Clc1cc(Cl)cc(CN2CCN(c3ncc(Cc4ccccc4)cn3)CC2)c1`?
MsrA inhibitor: 1

What do the screens show for `COc1ccccc1NC(=S)NC(=O)C1CC1`?
HTR5A ag ctr: 3; MsrA act: -1; HTR5A inv ctr: 8; MsrA inhibitor: 2; MOR-DOR ag: -1; OPRM1-OPRD1 inv: 5

What do the screens show for `O=C(NNC(=O)c1cc2cc3ccccc3nc2s1)c1cccc(Cl)c1`?
HTR5A ag ctr: 2; MsrA act: -11; HTR5A inv ctr: -5; MsrA inhibitor: 1; MOR-DOR ag: -1; OPRM1-OPRD1 inv: 7

What do the screens show for `CO/N=C/C(C#N)=C/c1ccc(OC)cc1`?
HTR5A ag ctr: 3; MsrA act: -7; HTR5A inv ctr: -7; MsrA inhibitor: 6.7*; MOR-DOR ag: 0; OPRM1-OPRD1 inv: 2; MsrA conf: 4.8*

What do the screens show for `Cc1ccc(NC(=O)N2CC(C)OC(C)C2)cc1[N+](=O)[O-]` (stereo not given)?
MsrA inhibitor: 0

Results for COC(=O)[C@]12C[C@H](CC(=O)NCCc3ccccc3OC)C(=O)N(Cc3ccccc3)C1=C[C@H](C(C)(C)C)O[C@@H]2C ?
MsrA inhibitor: 0

Results for Nc1ccc(-c2nc3ccc(N)cc3s2)cc1 ?
HTR5A ag ctr: 10; MsrA act: -7; HTR5A inv ctr: -28; MsrA inhibitor: 5.6*; MOR-DOR ag: 0; OPRM1-OPRD1 inv: 2; MsrA conf: 7.5*

What do the screens show for `Nc1ccc(Oc2ccc([N+](=O)[O-])cc2[N+](=O)[O-])cc1`?
HTR5A ag ctr: 1; MsrA act: -12; HTR5A inv ctr: 9; MsrA inhibitor: 1; MOR-DOR ag: 3; OPRM1-OPRD1 inv: -17

Results for COc1ccc(/C=C/C(=O)NC(=S)NNC(=O)c2cccnc2)cc1OC ?
HTR5A ag ctr: -2; MsrA act: -8; HTR5A inv ctr: 3; MsrA inhibitor: 5.6*; MOR-DOR ag: -4; OPRM1-OPRD1 inv: 22; MsrA conf: 5.6*

Results for O=C(NN=Cc1cc(Br)c(O)c(Br)c1)c1ccccc1NS(=O)(=O)c1cccs1 ?
HTR5A ag ctr: -2; MsrA act: -7; HTR5A inv ctr: 7; MsrA inhibitor: 6.1*; MOR-DOR ag: -2; OPRM1-OPRD1 inv: 8; MsrA conf: 4

What do the screens show for `O=C(N[C@@H](Cc1cccnc1)C(=O)N1CCC[C@H]1C(=O)NC1CCCC1)c1ccc(Cl)c(Cl)c1`?
MsrA inhibitor: 0

Results for CC(=O)C(Sc1ncnc2c1nnn2-c1ccc(F)cc1)C(=O)N(C)C (stereo not given) ?
MsrA inhibitor: 5.7*; MsrA conf: 3

How did Oc1ccc(/C=N/N=C/c2ccc(O)cc2)cc1 do in these assays?
HTR5A ag ctr: -3; MsrA act: -12; HTR5A inv ctr: 8; MsrA inhibitor: 5.3*; MOR-DOR ag: 0; OPRM1-OPRD1 inv: 1; MsrA conf: 5.5*

What do the screens show for `O=C(N/N=C/c1ccc[nH]1)c1cc(-c2cccs2)nc2ccccc12`?
HTR5A ag ctr: 2; MsrA act: -2; HTR5A inv ctr: 26; MsrA inhibitor: 4.9*; MOR-DOR ag: 2; OPRM1-OPRD1 inv: -12; MsrA conf: 4

What do the screens show for `CN(C)N=Nc1nc2c(c(=O)n(C)c(=O)n2C)n1CC1CO1` (stereo not given)?
MsrA act: -6; MsrA inhibitor: 7.4*; MsrA conf: 5.9*

What do the screens show for `O=C(Nc1ccc([N+](=O)[O-])cn1)c1ccc(Br)o1`?
HTR5A ag ctr: 3; MsrA act: -3; HTR5A inv ctr: -7; MsrA inhibitor: 5.6*; MOR-DOR ag: 1; OPRM1-OPRD1 inv: -3; MsrA conf: 4

Results for Cc1[nH]c(C(=O)N/N=C/c2ccc(N(C)C)cc2)c(C)c1C(=O)N/N=C/c1ccc(N(C)C)cc1 ?
HTR5A ag ctr: -1; MsrA act: -11; HTR5A inv ctr: 2; MsrA inhibitor: 7.5*; MOR-DOR ag: -1; OPRM1-OPRD1 inv: 4; MsrA conf: 5.2*

What do the screens show for `Cc1[nH]c2ccccc2c1/C=N/NC(=O)c1cccc([N+](=O)[O-])c1`?
MsrA act: -6; MsrA inhibitor: 4

What do the screens show for `O=C1Nc2ccccc2Nc2ccccc21`?
HTR5A ag ctr: 1; MsrA act: -2; HTR5A inv ctr: -3; MsrA inhibitor: 0; MOR-DOR ag: -3; OPRM1-OPRD1 inv: 16

What do the screens show for `O=C(N/N=C/c1ccc(O)c(O)c1)c1ccc(-n2cnnn2)cc1`?
HTR5A ag ctr: -4; MsrA act: -3; HTR5A inv ctr: 14; MsrA inhibitor: 4.8*; MOR-DOR ag: 0; OPRM1-OPRD1 inv: 0; MsrA conf: 4.6*

Results for N#C/C(=C(/O)CN1C(=O)c2ccccc2C1=O)c1nc2ccccc2[nH]1 ?
HTR5A ag ctr: -2; MsrA act: -4; HTR5A inv ctr: 4; MsrA inhibitor: 2; MOR-DOR ag: -5; OPRM1-OPRD1 inv: 20

Results for CN(Cc1ccccc1)C1=CC(=[N+]2CCCC2)CC(C)(C)C1 ?
HTR5A ag ctr: 7; MsrA act: -5; HTR5A inv ctr: 15; MsrA inhibitor: 5.5*; MOR-DOR ag: -2; OPRM1-OPRD1 inv: 9; MsrA conf: 3

Screening data deposited in PubChem BioAssay by The Scripps Research Institute Molecular Screening Center.
